From paper PMC4336329 (PLoS ONE, 2015)
About 14,000 (4.5%) of roughly 310,000 compounds showed an effect of 50% or more. The effect is printed as a negative number. The entries come from a sample that favours strong results as a whole.

Target: human ether-à-go-go-related gene (hERG) potassium channel (human, UniProt Q12809)
Test: primary screen, population patch clamp on CHO cells stably expressing hERG; higher = less effect of the substance
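Also: peak tail current of the secondary pulse compared with the same well before compound.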

human ether-à-go-go-related gene (hERG) potassium channel, sequence (Q12809 whole entry, looked up): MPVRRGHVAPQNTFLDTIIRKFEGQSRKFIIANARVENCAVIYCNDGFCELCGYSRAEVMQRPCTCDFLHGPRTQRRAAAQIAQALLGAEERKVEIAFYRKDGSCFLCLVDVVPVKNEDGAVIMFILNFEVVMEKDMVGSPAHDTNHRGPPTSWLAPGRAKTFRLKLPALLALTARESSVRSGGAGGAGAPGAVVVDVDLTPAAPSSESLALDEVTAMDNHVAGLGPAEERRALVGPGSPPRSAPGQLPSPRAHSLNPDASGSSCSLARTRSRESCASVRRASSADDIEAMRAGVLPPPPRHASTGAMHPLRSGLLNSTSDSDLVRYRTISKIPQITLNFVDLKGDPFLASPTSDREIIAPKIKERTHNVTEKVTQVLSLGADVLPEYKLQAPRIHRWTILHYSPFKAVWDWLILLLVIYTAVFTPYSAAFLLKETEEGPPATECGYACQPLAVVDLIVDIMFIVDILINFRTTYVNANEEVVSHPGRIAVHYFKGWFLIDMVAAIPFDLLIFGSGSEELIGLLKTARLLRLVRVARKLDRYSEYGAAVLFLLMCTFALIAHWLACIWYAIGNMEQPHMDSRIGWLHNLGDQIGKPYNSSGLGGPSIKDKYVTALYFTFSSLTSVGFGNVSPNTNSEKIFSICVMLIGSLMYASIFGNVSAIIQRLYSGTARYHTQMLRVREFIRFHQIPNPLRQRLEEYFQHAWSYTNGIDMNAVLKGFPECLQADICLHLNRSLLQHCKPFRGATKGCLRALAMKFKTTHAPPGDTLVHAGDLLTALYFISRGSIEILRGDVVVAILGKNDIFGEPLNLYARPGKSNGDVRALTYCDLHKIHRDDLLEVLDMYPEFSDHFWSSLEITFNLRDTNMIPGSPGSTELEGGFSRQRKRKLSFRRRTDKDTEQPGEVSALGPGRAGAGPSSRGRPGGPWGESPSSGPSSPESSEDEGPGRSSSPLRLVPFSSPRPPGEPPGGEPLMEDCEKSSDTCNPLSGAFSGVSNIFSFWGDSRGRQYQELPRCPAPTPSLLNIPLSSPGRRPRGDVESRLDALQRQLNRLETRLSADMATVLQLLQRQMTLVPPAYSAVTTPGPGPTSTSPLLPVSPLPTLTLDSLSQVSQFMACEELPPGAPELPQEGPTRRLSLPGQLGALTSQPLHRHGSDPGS

| SMILES | hERG current change (%, negative = inhibition) at 10uM [%] |
| --- | --- |
| CCOc1ccc(CN(CCO)CCO)cc1[N+](=O)[O-].Cl | -62.9 |
| Cc1ccc(/C(O)=C2/C(=O)C(=O)N(CCN3CCOCC3)C2c2cccs2)cc1 (centres unmarked) | 8.67 |
| O=C(c1ccc2c(c1)N(Cc1ccc(F)cc1)CCS2)N1CCC2(CC1)OCCO2 | -57.1 |
| COc1ccc(CCN(C)CCC(=O)Nc2c(C)cc(C)cc2C)cc1OC | -58.8 |
| COC(=O)CSC1=C(C#N)C(c2cccc(F)c2)CC(=O)N1 (centres unmarked) | 9.97 |
| O=S(=O)(Nc1ccccc1N1CCOCC1)c1ccc(F)c(Cl)c1 | -18.6 |
| CCCCn1c(SCC(=O)NC(C)(C)C)nnc1-c1ccco1 | -1.57 |
| CCN(CC)c1ccc(C(=O)OCC(=O)Nc2sccc2C#N)cc1 | 12.2 |
| C=CCOc1ccccc1CN1CCSCC1 | -11.2 |
| COc1cccc(C(=O)C2CCCN(Cc3cccc4c3OCO4)C2)c1 (centres unmarked) | -49.4 |
| COc1ccc(OC)c2sc(N(CCN(C)C)C(=O)c3ccc4ccccc4c3)nc12.Cl | -11.3 |
| Cc1ccc(C(=O)NCCC(=O)NCc2ccco2)cc1 | 9.59 |
| COc1ccc(-c2cnnc(N/N=C/c3ccc(O)c(OC)c3)n2)cc1 | -50.1 |
| CCOc1ccc(-n2c(SCc3cc(=O)oc4cc(C)c(C(C)C)cc34)nnc2-c2cccnc2)cc1 | -37.2 |
| Cn1c(=O)c2c(nc(CN3CCCCC3)n2CCCc2ccccc2)n(C)c1=O | -29.1 |
| Cc1ccc(OCC(=O)O/N=C(\N)c2ccccn2)cc1C | -11.3 |
| O=C(O)C1C2C=CC(C2)C1C(=O)Nc1cccc(C(F)(F)F)c1 (centres unmarked) | 8.95 |
| CC1(OC(=O)C2CCCC2)C(=O)C=C2C=C(c3ccsc3)N(C3CCCC3)C=C2C1=O (centres unmarked) | -64.7 |
| OC(COc1cccc2ccccc12)CN1CCN(c2cccc(Cl)c2)CC1 (centres unmarked) | 1.82 |
| Cc1ccccc1OCC(O)CN1CCC(C)CC1.Cl (centres unmarked) | -34.1 |
| CCOC(=O)CCNC(C)C1COc2ccccc2O1.O=C(O)C(=O)O (centres unmarked) | 1.93 |
| COC(=O)/C(=C\c1cc(OC)c(OC)c(OC)c1)c1nc2ccccc2[nH]1.Cl | 19 |
| COc1ccc(NC(=O)COc2cccc(-n3cnnn3)c2)cc1Cl | 24 |
| Cc1nonc1C(=O)N1CCCC(N2CCN(c3ccc(F)cc3)CC2)C1 (centres unmarked) | -51.8 |
| O=C(/C=C/c1ccccc1[N+](=O)[O-])N1CCN(C(=O)c2ccco2)CC1 | -45.6 |
| Cc1ccc(OCC(=O)N2CCN(C(=O)c3cccs3)CC2)cc1 | -34.8 |
| Cc1cc(NC(=O)c2noc3c2CCc2ccccc2-3)no1 | 11 |

| SMILES | hERG current change (%, negative = inhibition) at 10uM [%] |
| --- | --- |
| COc1ccc(CCNC(=O)Cn2c(=O)n(CC3CCCO3)c(=O)c3ccccc32)cc1OC (centres unmarked) | -0.738 |
| C=CCn1c(C)cc(C(=O)CSc2nnc(NCc3ccccc3)s2)c1C | -8.54 |
| CCC(C(=O)NCCN1CCOCC1)n1c2ccccc2c2nc(=O)cc(C)n21 (centres unmarked) | 23.1 |
| CCOC(=O)N1CCN(CC(=O)Nc2cc3c(cc2C(C)=O)OCO3)CC1 | -1.3 |
| CN1CCN(C(=O)CCCOc2cc(=O)n(C)c3ccccc23)CC1 | 0.874 |
| COc1ccc(CCNC(=O)C2CC3Cn4c(nc5ccccc54)C3N2Cc2ccccc2)cc1 (centres unmarked) | -49.7 |
| CN(C)C(=S)NC(=NCc1ccc([N+](=O)[O-])cc1)c1ccccc1 | -90.7 |
| Cc1nn(-c2cccc([N+](=O)[O-])c2)c(N)c1-c1ccccc1 | -68.7 |
| CC(=O)n1cc([C@@H]2C=C(C(=O)N3CCOCC3)O[C@H](OCc3ccc(CO)cc3)C2)c2ccccc21 | -74.8 |
| CC1(C)C2CCC1(C)C(OC(=O)CCn1ccnc1)C2 (centres unmarked) | -25.5 |
| CCC(=O)Nc1cc2c3c(c1)CCC(=O)N3CCC2 | 1.44 |
| COc1ccc(OC)c(Nc2nc(-c3ccc(O)c(O)c3)cs2)c1 | 10.8 |
| CCN1CCN(C2=C(NS(=O)(=O)c3ccc(C)cc3)C(=O)c3ccccc3C2=O)CC1 | -57.1 |
| CCCOc1ccc(CN(CCO)CCO)cc1C(=O)OC | 6.82 |
| Cc1cc(NC(=O)c2ccc(Cl)cc2)n(-c2ccccc2)n1 | -1.41 |
| CCCCCCn1c(CN2CCCCC2)nc2c1c(=O)n(C)c(=O)n2C | -35.7 |
| CC(=O)c1ccc(N2CCN(CC(O)c3ccccc3)CC2)cc1 (centres unmarked) | -11.6 |
| COc1ccccc1-c1nnc(SCC(=O)NCc2ccco2)n1N | 17.2 |
| N=c1c2c3c(sc2ncn1N)CCCC3 | 2.04 |
| O=C(Nc1ccc2ccccc2c1)c1ccc(Cl)cc1Cl | 31 |
| Cc1cc(C)c(S(=O)(=O)c2ccccc2)c(=O)[nH]1 | 20.6 |
| COc1cc(C(=O)NCC2(N3CCCCC3)CCCCC2)ccc1OCC(=O)N1CCOCC1 | -3.67 |
| O=C(c1noc2c1CCCC2)N1CCc2c([nH]c3ccccc23)C1c1ccccn1 (centres unmarked) | -7.65 |
| Cc1cccc(NS(=O)(=O)c2ccc3[nH]c(=O)[nH]c3c2)c1C | 13.7 |
| Cc1cccn2c(=O)nc(SCC(=O)NCc3ccc4c(c3)OCO4)nc12 | -27.1 |
| CC1CCN(Cc2c(O)ccc3c(=O)c(-c4nc5ccccc5s4)c(N)oc23)CC1 | -48.5 |
| CCOC(=O)C1(S(=O)(=O)c2ccc(Cl)cc2)CCN(Cc2ccc(Cl)cc2)CC1 | 14.7 |

| SMILES | hERG current change (%, negative = inhibition) at 10uM [%] |
| --- | --- |
| O=C(O)c1nn(-c2ccccc2)nc1-c1nn(-c2ccccc2)nc1C(=O)O | 19.7 |
| CCCCc1cc(=O)oc2cc(OCC(=O)NCC3CCC(C(=O)O)CC3)ccc12 (centres unmarked) | 18 |
| CCCc1cc(-c2ccc3c(c2)COc2c4ccccc4nn2-3)on1 | -21.4 |
| COc1cc(OC)cc(C(=O)Nc2cccc(NC(C)=O)c2)c1 | -1.56 |
| O=C(COc1cccnc1[N+](=O)[O-])N1N=C(c2ccc(Cl)cc2)CC1c1ccco1 (centres unmarked) | 16.9 |
| Cc1ccccc1OCC(O)Cn1c(=N)n(Cc2ccccc2)c2ccccc21.Cl (centres unmarked) | -73 |
| O=S(=O)(NC(=S)NC1CCCCC1)c1ccc(Br)cc1 | 9.58 |
| Cc1cc(C(=O)NCc2cccc(Cl)c2)c2ccccc2n1 | 15.8 |
| COCCNC(=O)COc1ccc(C)cc1C | 10.4 |
| O=C(Cn1c(=O)[nH]c2ccccc2c1=O)N1CCN(c2cccc(Cl)c2)CC1 | 15.7 |
| CC(=O)Nc1cccc(C(=O)NCC2(N3CCCCC3)CCCCC2)c1 | 19.4 |
| CCOc1ccc(-c2csc(NC(=O)C3CCCO3)n2)cc1 (centres unmarked) | 4.35 |
| Cc1cc(C)cc(OCC(=O)OCC(=O)N2CCc3ccccc32)c1 | 14.5 |
| CC1N(C)c2cc(NC(=O)c3ccco3)ccc2C1(C)C (centres unmarked) | -13.9 |
| O=C(CN1CCN(Cc2ccccc2)CC1)Nc1ccccc1-c1ccccc1 | -89.8 |
| O=C(CN1C(=O)/C(=C\c2ccc(C(F)(F)F)cc2)Sc2ccccc21)NCc1ccco1 | -5.39 |
| COc1cc(Cl)cc(CN2CCC(CCC(=O)NC3CC3)CC2)c1OC | -20.8 |
| CCCCC1=CC2=CC(=O)C(C)(OC(=O)CC)C(=O)C2=CN1CCCCO (centres unmarked) | 0.395 |
| O=S(=O)(c1cccc2cccnc12)N1CCN(Cc2ccccc2)CC1 | -0.188 |
| COc1ccc(CC2(CO)CCN(S(=O)(=O)c3cccc4cccnc34)CC2)cc1 | -5.13 |
| COC(=O)c1cc(COC(=O)c2nc3nccc(C)n3n2)oc1C | 15.7 |
| CCOc1ccc(NC(=O)CN2CCN(C3c4ccccc4-c4ccccc43)CC2)cc1 | -40.3 |
| O=C(Nc1ccnn1C1CCN(CCCC2CCCC2)CC1)c1ccccc1Cl | -86.4 |
| O=C(NCC(=O)N1CCN(C/C=C/c2ccccc2)CC1)c1ccc(OC(F)F)cc1 | -79.5 |
| Clc1ccc(CN2CCC(c3nc4ccc(Cl)cc4[nH]3)CC2)cc1 | -80.7 |
| CCOc1ncccc1C(=O)Nc1cccc(-c2nnc3n2CCCCC3)c1 | -19.6 |
